The list is not random: actives were taken first. Their share in the collection is about 0.5%.
E coli growth-1 – blocks Escherichia coli growth; OD600, 23 h; hits give low values; OD600 absorbance (no concentration beside the values); 0.21% of 330,000 active;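 active = OD600 absorbance below the run mean of sample wells minus 3.6 SD, in any replicate, cut at about 0.56 in these data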
E coli growth-2 – counter-screen for AddAB inhibitors: E. coli growth inhibition. E. coli V3065 growth, OD600 absorbance, 18 h. inhibition, % at 11.9 µM. 0.27% of 330,000 active. AID 449728;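 active = inhibition above the campaign's mean inhibition across all tested compounds plus 3 SD, cut at about 9.9% in these data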;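 note: uninfected addAB+ strain grown without phage in ampicillin broth; 0% = DMSO wells and 100% = ciprofloxacin 0.95 µg/ml wells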
phage Ecoli inh – E. coli growth loss with phage present; growth absorbance; inhibition, % at 11.9 µM; 0.26% of 360,000 active; AID 651602; in the data active = inhibition above about 11%
Tat export inh – inhibitors of E. coli Tat protein transport; E. coli MC4100 TorA-mCherry Tat export, fluorescence; inhibition, % at 10 µM; 0.036% of 340,000 active; AID 488895;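 active = mean replicate inhibition at least 50% and at least half of replicates individually reaching 50%; inconclusive = only one of the two criteria met; inactive = neither criterion met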;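 note: exported cargo escapes ClpAP degradation while cytoplasmic cargo is degraded and loses fluorescence; 0% = median of neutral control wells and 100% = median of NaSCN control wells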
AddAB inh – less growth of phage-infected E. coli with AddAB; E. coli expressing H. pylori AddAB, absorbance growth; inhibition, % at 11.9 µM; 0.29% of 330,000 active; AID 435030; in the data active = inhibition above about 12%;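 note: 0% = vehicle wells of infected cells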
AddAB conf – growth loss of T4-infected E. coli expressing H. pylori AddAB, confirmed. AID 488942. 64% of 880 active. E. coli V3065 expressing H. pylori AddAB, T4 phage, OD; T4 phage with gene 2 nonsense mutations. inhibition, % at 11.9 µM. shares compounds with AddAB inh;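 active = mean inhibition above a set limit taken from the earlier primary screen, cut at about 13% in these data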;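 note: higher means less bacterial growth since AddAB block lets phage replicate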
RecBCD counter – AddAB counter-screen: growth loss of RecBCD+ E. coli infected with mutant T4 phage; shares compounds with AddAB inh; E. coli V66 + mutant T4 phage, OD growth; inhibition, % at 11.9 µM; 73% of 880 active; AID 488955;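 active = mean inhibition above the mean of solvent-only control wells plus 3 SD, cut at about 4% in these data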;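 note: optical density read after an 18 h incubation at 37 °C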
bact viab count – counter-screen: bacterial growth inhibition | shares compounds with AddAB inh | bacterial viability, absorbance (AddAB counterscreen) | inhibition, % at 11.9 µM | 35% of 880 active | AID 488956; in the data active = inhibition above about 25%
* hit, by the source's call; ? = inconclusive; . = not tested or not shown; ! = not confirmed by another sample.

SMILES	E coli growth-1	E coli growth-2	phage Ecoli inh	Tat export inh	AddAB inh	AddAB conf	RecBCD counter	bact viab count
CCC(c1nnnn1CS(=O)(=O)c1ccc(C)cc1)N1CCN(c2nc3ccccc3s2)CC1 (stereo unspecified)	0.744	31.8*	2.5	5.6	44.2*	-1.8	-0.6	-1.9
CCN=C(NN=Cc1ccc([N+](=O)[O-])cc1)SC	0.71	.	.	.	.	.	.	.
O=C(CSc1ncnc2nc[nH]c12)c1ccc(Cl)cc1	0.683	5.2	5.1	0.0	19.6*	16.6*	3.7	-2.5
O=C(CCN1CCOCC1)c1ccccc1	0.618	-2.5	2.4	-30.1	6.5	.	.	.
CCCN1CCN(C(=O)c2cc3c(s2)-c2ccccc2OC3)CC1	0.719	12.6*	7.9	1.3	15.0*	22.5*	7.3*	15.8
O=c1[nH]c(=S)ccn1C1OC(CO)C(O)C1O (stereo unspecified)	0.764	4.8	5.2	-3.9	12.4*	1.5	3.1	0.8
CC1CN(C(C)CO)C(=O)c2cccc(NC(=O)C3CCCCC3)c2OC1CN(C)S(C)(=O)=O (stereo unspecified)	0.673	.	.	.	.	.	.	.
O=C(NC(=S)NNC(=O)c1ccccc1O)c1ccccc1	0.577	10.4*	9.9	?	12.6*	10.5	17.1*	15.0
CN(C)C(=O)c1cc(Cl)ccc1Sc1cc(Cl)ccc1Cl	0.672	2.6	0.7	-2.4	3.6	.	.	.
CCOC(=O)C1=C(C)NC2=C(C(=O)c3ccccc32)C1c1ccc([N+](=O)[O-])o1 (stereo unspecified)	0.627	12.5*	6.0	0.6	25.9*	32.3*	1.8	14.7
O=C(N/N=C\c1cccc(Cl)c1)c1ccc(Cn2cc(Br)c([N+](=O)[O-])n2)o1	.	25.6*	8.3	2.0	28.7*	28.6*	4.2*	22.5
COCCCNC(=O)CSc1ccsc1[N+](=O)[O-]	0.686	11.2*	5.6	-2.9	11.6	.	.	.
COc1cccc(/C=N/Nc2ccc([N+](=O)[O-])cc2)c1O	.	-0.7	1.1	-14.9	0.2	.	.	.
C=CCN1C(=O)/C(=C/c2ccc(O)cc2)SC1=Nc1nccs1	0.65	.	.	.	.	.	.	.
O=C1C=C(c2cccc(Cl)c2)CC(c2ccc3c(c2)OCO3)C1 (stereo unspecified)	0.709	.	.	.	.	.	.	.
Cc1ccc(S(=O)(=O)Nc2ccc3c(c2)CC(=O)N(C(C)CO)CC(C)C(CN(C)Cc2ccc4c(c2)OCO4)O3)cc1 (stereo unspecified)	0.713	.	.	.	.	.	.	.
O=C(C=Cc1ccco1)N1CCCC(c2ccccc2)C1 (stereo unspecified)	0.721	.	.	.	.	.	.	.
COC(=O)c1cc(S(=O)(=O)NCc2ccc(F)cc2)cn1C	0.741	5.4	2.4	-0.8	15.3*	-1.1	0.5	-2.3
O=C1C2C3C=CC(C4CC34)C2C(=O)N1N=Cc1ccc([N+](=O)[O-])o1 (stereo unspecified)	0.497*	.	.	.	.	.	.	.
CC(NC(=O)c1nc[nH]c1C(=O)NCc1ccccc1)C(=O)OC(C)(C)C (stereo unspecified)	0.662	.	.	.	.	.	.	.
C=CCNc1ncnc2c1[nH]c1ccccc12	0.5*	3.1	6.5	-9.9	2.4	.	.	.
C=CCn1c(O)c(N=Nc2ccccc2)c2ccccc21	.	-3.8	3.6	-0.8	-1.5	.	.	.
Cc1cc2cc(CNS(=O)(=O)N(C)C)ccc2[nH]1	0.785	26.1*	2.4	2.4	34.4*	-1.1	-0.9	-2.9
NC(N)=N/N=C/c1c(Cl)cccc1Cl	.	12.2*!	6.9	3.0	5.8	.	.	.
CC(NC(=O)c1nc[nH]c1C(=O)NC(Cc1ccccc1)C(=O)OC(C)(C)C)c1ccccc1 (stereo unspecified)	0.693	.	.	.	.	.	.	.
SMILES	E coli growth-1	E coli growth-2	phage Ecoli inh	Tat export inh	AddAB inh	AddAB conf	RecBCD counter	bact viab count
O=C(NC(=S)NNC(=O)c1ccccc1O)c1ccc(F)cc1	0.723	15.7*	10.2	4.5	12.7*	15.2*	18.4*	16.1
Cc1noc(C)c1COC(=O)c1cc(S(=O)(=O)N2CCOCC2)ccc1Cl	0.676	1.5	3.3	21.8	-3.7	.	.	.
CCCC=C(CCC)C(NC(=O)OCC(C)C)c1ccc(C(=O)OC)cc1 (stereo unspecified)	0.647	.	.	.	.	.	.	.
O=C(NN=Cc1ccc(Cl)cc1)c1sccc1OCc1ccc(F)cc1	0.69	.	.	.	.	.	.	.
CCOC(=O)CN=C1CC(C)(C)CC2=C1Sc1ncnc(N(C)C)c1N2	0.711	43.3*	.	-3.9	19.8*	0.8	0.5	-0.8
CC(=O)CC1c2ccccc2S(=O)(=O)N1C1CCCCC1 (stereo unspecified)	0.673	.	.	.	.	.	.	.
CC[C@@H](C)[C@@H]1CN([C@@H](CN2CCC[C@H]2CN2C(N)=NC[C@H]2CC(C)C)C(C)C)C(=N)N1CCc1ccc(Cl)c(Cl)c1	0.127*	5.9	4.6	31.1	8.1	.	.	.
CCCC(CN1CCCC1CN1C(N)=NCC1Cc1ccccc1)N1CC(Cc2ccccc2)N(CCc2ccc(Cl)c(Cl)c2)C1=N (stereo unspecified)	0.0615*	.	.	.	.	.	.	.
CC(=O)NN1C(=O)c2ccccc2NC1c1ccc([N+](=O)[O-])o1 (stereo unspecified)	0.598	14.8*	4.5	-9.6	17.8*	79.2*	5.9*	30.0*
CN1CC2C3C(=O)N(Cc4ccccc4)C(=O)C3[C@](Cc3ccccc3)(C1=O)N2C(=O)c1ccc(C(F)(F)F)cc1 (stereo partly specified)	0.673	.	.	.	.	.	.	.
NC(=O)NOCc1ccccc1	0.702	4.7	4.4	9.9	97.7*	-1.6	0.6	-4.0
CCOc1cc(C2Nc3cccc4cccc(c34)N2)ccc1O	0.675	-1.5	.	2.0	4.5	.	.	.
O=C(NOCc1ccccc1)OCc1ccccc1	0.675	.	2.6	0.7	.	.	.	.
CCCCCCCCCCCCCCCC[n+]1ccc(C=NO)cc1	0.399*	.	.	.	.	.	.	.
Cc1cccc2c1OCCC2=NNC(=O)COc1ccccc1Cl	0.778	.	.	.	.	.	.	.
CN1CCN(N=Cc2ccc(C#N)cc2)CC1	0.647	.	.	.	.	.	.	.
CC(=O)N(/N=C/c1ccc([N+](=O)[O-])o1)c1nc2ccccc2c(=O)n1-c1ccccc1	.	10.8*	5.7	6.5	15.5*	29.4*	3.1	13.0
Cc1ccc(C(c2cc(Cl)c3cccnc3c2O)N2CCN(C)CC2)cc1 (stereo unspecified)	.	20.4*	.	-1.6	19.3*	8.7	9.4*	1.9
COc1ccc(C2C=CCN(CC(C)C)CC(=O)N2Cc2ccc(F)cc2)cc1 (stereo unspecified)	0.701	.	.	.	.	.	.	.

Compound activity from PubChem BioAssay.
